Measurements: the supplement of paper PMC11732987, “Enantioselective OTUD7B fragment discovery through chemoproteomics screening and high-throughput optimisation” (Communications Chemistry, 2025)

Columns and labels:
Assay in all cases: log2 ratio of Biotin-Ahx-Ub-VS probe labelling (fragment/DMSO); higher = less target engagement (more negative = stronger competition), active = hit call of the paper (q ≤ 0.05, log2 ratio ≤ -1)
Conditions in all cases: compound concentration: 200 uM; treatment time: 3 h
[1] = molecular target: T1, USP19 (UniProt O94966)
T1 sequence (whole entry): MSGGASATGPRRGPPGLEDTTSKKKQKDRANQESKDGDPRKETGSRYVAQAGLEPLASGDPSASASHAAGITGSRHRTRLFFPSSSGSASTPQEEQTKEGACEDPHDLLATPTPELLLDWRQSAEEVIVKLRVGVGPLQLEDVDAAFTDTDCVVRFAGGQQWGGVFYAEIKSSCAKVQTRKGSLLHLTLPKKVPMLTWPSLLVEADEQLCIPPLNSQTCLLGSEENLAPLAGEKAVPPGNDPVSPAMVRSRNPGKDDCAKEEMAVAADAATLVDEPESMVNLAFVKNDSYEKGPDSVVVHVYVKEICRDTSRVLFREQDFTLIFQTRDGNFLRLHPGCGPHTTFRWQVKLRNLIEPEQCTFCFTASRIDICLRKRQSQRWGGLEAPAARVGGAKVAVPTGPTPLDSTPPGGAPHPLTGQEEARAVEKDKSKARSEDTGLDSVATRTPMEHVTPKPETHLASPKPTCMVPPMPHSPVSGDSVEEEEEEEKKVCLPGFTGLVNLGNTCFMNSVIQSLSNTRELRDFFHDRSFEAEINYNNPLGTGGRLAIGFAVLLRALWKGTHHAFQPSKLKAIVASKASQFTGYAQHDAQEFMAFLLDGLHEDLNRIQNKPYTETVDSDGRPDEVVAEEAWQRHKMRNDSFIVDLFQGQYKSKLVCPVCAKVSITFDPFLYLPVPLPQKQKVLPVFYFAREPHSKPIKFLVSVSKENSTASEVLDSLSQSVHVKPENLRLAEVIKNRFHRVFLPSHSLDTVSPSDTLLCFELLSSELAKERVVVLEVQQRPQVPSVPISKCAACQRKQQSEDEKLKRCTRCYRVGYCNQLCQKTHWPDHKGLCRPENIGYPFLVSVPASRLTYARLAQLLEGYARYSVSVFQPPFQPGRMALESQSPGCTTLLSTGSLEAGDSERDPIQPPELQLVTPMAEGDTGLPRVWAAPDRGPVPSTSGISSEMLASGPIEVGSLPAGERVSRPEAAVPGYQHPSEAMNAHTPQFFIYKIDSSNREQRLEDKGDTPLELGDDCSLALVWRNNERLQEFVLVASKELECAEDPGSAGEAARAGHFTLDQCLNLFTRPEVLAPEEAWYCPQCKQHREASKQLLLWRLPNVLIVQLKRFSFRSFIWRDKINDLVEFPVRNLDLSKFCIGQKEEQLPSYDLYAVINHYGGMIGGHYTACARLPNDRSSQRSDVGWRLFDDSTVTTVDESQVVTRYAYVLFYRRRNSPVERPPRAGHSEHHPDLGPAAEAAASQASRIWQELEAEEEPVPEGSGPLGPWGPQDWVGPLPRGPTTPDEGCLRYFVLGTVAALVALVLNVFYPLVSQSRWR
Summary of the method: (§1)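 HEK293T lysate in Tris/CHAPS/IGEPAL buffer with protease inhibitors (495 µg per sample) was given fragment at 200 µM or vehicle for 3 h, in triplicate. It then received Biotin-Ahx-Ub-VS at 0.5 µM final for 1 h. Labelled DUBs were NeutrAvidin-enriched, digested with LysC and trypsin, and run by diaPASEF LC-MS/MS. Values are average log2 fragment/vehicle ratios by unpaired t-test on global-median-normalised Spectronaut quantities of proteins with ≥2 unique peptides.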

[2] = molecular target: T2, USP22 (UniProt Q9UPT9)
T2 sequence (whole entry): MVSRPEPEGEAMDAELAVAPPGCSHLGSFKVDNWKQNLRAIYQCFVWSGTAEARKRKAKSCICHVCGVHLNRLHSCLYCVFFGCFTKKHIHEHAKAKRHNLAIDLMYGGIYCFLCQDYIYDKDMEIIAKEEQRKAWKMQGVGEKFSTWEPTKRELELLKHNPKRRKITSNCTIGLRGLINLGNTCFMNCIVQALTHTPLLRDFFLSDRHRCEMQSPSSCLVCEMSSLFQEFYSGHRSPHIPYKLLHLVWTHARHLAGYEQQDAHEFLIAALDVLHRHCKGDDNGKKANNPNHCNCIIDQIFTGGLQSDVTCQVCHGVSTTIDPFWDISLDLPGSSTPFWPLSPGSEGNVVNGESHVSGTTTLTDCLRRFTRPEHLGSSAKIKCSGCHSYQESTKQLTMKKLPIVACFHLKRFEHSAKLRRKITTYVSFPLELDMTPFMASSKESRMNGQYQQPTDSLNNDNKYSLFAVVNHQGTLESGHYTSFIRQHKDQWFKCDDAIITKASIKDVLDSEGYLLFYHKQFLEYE
Summary of the method: as §1

[3] = molecular target: USP24 (UniProt Q9UPU5)
Summary of the method: as §1

[4] = molecular target: T3, USP25 (UniProt Q9UHP3)
T3 sequence (whole entry): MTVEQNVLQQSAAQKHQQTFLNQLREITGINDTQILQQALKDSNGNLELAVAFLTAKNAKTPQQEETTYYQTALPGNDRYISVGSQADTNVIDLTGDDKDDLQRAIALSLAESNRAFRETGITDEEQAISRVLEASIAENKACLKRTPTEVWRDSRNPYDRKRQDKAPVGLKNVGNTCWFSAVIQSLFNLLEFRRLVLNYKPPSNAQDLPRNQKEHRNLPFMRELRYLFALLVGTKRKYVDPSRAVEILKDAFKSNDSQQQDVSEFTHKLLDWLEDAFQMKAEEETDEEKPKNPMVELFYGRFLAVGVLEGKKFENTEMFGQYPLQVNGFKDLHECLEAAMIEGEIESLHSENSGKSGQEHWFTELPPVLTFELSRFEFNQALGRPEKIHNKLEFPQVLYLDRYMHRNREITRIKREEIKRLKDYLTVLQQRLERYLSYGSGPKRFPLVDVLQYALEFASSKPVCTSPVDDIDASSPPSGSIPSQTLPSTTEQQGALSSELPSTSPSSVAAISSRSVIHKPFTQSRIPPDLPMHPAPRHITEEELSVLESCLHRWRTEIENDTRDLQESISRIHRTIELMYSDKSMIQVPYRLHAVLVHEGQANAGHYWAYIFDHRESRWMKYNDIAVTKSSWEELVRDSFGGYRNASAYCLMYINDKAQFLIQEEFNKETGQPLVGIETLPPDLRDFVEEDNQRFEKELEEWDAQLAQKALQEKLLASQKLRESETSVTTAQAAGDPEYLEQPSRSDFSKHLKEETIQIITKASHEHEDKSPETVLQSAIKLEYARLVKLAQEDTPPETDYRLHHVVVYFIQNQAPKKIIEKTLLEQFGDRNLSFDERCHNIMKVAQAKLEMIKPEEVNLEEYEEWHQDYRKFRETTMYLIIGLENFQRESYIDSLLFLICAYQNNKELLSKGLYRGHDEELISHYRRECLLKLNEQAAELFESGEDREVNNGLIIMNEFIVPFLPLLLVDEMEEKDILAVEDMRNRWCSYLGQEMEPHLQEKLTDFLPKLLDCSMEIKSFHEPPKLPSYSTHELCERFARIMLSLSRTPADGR
Summary of the method: as §1

[5] = molecular target: T4, USP28 (UniProt Q96RU2)
T4 sequence (whole entry): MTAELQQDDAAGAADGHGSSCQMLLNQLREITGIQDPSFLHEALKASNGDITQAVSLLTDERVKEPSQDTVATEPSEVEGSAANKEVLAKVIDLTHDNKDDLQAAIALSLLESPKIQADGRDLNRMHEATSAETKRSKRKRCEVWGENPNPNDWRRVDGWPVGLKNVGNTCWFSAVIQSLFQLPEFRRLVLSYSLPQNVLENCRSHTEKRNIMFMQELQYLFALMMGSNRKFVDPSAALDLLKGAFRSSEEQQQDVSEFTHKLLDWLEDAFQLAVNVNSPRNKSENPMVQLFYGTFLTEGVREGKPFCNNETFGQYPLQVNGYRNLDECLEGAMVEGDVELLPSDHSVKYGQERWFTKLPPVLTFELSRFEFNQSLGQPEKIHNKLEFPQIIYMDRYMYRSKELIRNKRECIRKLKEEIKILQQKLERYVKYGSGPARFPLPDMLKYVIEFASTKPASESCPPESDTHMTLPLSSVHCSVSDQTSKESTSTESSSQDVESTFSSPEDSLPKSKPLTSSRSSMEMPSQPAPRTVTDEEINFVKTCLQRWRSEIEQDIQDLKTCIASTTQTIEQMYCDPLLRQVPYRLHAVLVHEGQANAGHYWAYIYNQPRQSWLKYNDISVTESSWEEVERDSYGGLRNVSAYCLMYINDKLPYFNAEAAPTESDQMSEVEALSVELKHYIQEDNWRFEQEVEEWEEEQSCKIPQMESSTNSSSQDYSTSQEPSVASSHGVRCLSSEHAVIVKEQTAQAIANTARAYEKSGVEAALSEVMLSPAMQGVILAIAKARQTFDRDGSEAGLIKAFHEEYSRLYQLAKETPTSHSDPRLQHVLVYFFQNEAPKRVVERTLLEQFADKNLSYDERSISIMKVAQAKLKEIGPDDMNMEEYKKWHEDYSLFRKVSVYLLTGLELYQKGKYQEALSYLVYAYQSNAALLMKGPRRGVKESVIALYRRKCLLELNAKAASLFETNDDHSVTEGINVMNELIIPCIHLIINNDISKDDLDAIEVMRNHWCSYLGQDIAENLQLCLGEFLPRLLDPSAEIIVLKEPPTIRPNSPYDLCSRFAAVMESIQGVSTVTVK
Summary of the method: as §1

Measured: log2 ratio of Biotin-Ahx-Ub-VS probe labelling

Chain of USP24 (Q9UPU5 whole entry): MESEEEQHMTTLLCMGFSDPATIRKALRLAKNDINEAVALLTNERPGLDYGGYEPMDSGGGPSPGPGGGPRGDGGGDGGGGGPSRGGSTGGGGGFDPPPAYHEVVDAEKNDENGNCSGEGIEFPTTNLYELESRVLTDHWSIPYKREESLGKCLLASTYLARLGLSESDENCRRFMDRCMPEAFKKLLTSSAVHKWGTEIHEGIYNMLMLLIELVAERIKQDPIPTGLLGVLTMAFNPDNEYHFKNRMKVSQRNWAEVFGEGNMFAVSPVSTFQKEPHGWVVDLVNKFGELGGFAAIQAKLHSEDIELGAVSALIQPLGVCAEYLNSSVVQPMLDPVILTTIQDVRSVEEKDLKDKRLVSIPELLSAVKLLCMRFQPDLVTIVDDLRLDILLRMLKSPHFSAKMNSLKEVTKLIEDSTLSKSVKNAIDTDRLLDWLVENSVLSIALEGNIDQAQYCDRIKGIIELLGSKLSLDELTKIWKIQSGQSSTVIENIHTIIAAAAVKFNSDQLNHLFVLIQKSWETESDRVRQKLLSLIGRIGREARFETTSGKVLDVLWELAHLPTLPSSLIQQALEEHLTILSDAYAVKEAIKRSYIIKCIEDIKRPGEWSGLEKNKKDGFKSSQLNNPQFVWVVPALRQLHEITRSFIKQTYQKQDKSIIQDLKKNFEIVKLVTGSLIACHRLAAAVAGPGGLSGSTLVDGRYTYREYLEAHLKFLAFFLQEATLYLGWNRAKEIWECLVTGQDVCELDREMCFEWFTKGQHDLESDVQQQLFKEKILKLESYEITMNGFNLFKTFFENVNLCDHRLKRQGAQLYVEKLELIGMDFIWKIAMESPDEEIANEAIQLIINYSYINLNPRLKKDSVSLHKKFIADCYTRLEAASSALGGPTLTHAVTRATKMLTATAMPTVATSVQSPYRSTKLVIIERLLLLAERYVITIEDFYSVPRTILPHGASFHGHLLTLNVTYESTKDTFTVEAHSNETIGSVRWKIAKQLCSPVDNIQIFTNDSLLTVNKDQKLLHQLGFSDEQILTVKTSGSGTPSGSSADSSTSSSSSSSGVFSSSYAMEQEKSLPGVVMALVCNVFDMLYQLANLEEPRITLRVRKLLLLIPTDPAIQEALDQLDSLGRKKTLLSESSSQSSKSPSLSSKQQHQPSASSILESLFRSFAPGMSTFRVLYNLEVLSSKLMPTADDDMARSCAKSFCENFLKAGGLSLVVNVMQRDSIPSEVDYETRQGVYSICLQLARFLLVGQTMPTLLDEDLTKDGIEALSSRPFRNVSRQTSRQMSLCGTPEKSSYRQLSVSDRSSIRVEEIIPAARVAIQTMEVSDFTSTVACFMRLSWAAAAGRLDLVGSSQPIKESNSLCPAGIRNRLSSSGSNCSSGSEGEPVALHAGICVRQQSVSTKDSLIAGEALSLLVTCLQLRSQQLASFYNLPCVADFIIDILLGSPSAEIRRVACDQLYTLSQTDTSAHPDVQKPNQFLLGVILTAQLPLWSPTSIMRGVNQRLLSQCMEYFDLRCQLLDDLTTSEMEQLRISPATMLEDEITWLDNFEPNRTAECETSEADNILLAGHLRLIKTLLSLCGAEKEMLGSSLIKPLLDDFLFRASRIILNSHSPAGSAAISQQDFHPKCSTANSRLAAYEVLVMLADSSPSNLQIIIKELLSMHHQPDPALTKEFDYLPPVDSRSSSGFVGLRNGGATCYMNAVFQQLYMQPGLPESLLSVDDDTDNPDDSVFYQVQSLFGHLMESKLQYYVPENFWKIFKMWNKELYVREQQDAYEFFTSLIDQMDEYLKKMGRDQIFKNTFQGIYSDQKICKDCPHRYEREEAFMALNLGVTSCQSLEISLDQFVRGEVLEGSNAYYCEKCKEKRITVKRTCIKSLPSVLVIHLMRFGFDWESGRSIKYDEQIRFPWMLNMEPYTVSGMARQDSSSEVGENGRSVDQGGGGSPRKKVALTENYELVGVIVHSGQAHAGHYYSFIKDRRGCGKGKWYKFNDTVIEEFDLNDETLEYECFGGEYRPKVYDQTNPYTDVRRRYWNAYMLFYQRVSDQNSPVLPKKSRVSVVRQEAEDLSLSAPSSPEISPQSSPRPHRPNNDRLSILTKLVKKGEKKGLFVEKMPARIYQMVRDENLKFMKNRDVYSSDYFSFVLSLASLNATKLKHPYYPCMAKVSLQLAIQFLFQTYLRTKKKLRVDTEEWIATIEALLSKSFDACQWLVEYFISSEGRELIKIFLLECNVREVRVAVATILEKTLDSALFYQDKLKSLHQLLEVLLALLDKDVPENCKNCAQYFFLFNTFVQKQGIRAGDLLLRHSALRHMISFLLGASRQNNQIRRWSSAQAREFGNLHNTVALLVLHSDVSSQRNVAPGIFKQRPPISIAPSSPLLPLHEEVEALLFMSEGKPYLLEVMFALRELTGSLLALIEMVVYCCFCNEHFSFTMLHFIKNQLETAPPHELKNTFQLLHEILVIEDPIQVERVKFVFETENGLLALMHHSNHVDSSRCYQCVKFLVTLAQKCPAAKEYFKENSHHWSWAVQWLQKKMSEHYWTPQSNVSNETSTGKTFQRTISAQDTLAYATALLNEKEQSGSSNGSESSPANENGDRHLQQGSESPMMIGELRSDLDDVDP

O=C(CCl)NCc1ccc(N2CCOCC2)c(F)c1
inactive: [1] 0.108 | [2] -0.359 | [3] 0.223 | [4] -0.255 | [5] -0.606
